Several values for one entry are separate records, joined by “and”; a condition that tells them apart may be missing. Equal entries are not always repeated. Inconclusive results are not listed. Activity calls are given as the source filed them. Unless noted, calls come from the whole dose curve; as a rule, active = well fitted curve in the direction sought with a large enough effect; inconclusive = small, poorly fitted or top-dose-only effect, or another doubt; inactive = no such curve, though single readings can be large; an effect the other way counts as inactive or inconclusive.
Experiments:
[1] = qHTS assay for environmental chemicals that activate the Aryl hydrocarbon Receptor (AhR) signaling pathway (AID 651777); details: 1A2-DRE human hepatoma cells, luciferase, 24 h; activation: stronger effect = higher value; note: % of control where 0% means no effect; nearly all actives have a fitted effect of over 15% in size
Procedure, shortened: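 Human hepatoma 1A2-DRE cells stably carrying a DRE/CYP1A2 promoter–luciferase reporter, 1,200 cells/well, exposed to compound 24 hr at 37 C. Luciferase read by One-Glo luminescence after 30 min at room temperature; increased signal marks AhR activation.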

[2] = qHTS assay for small molecule agonists of the antioxidant response element (ARE) signaling pathway measured by Nrf2-dependant transcriptional activity (AID 720636; active = well fitted curve in the direction sought with a large enough effect in the repeat runs; an effect the other way counts as inactive or inconclusive; note: % of control where 0% means no effect); details: ARE-luc HepG2, Nrf2 luciferase reporter, 16 h; series mostly up to 92.4 µM
Procedure, shortened: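 ARE-luc HepG2 cells carrying an Nrf2-responsive luciferase reporter, in medium with 1% dialyzed FBS, exposed to compound for 16 hr at 37 C, 5% CO2. Luminescence read 30 min after ONE-Glo addition.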

[3] = qHTS assay for small molecule agonists of the antioxidant response element (ARE) signaling pathway measured by Nrf2-dependant transcriptional activity - cell viability counter screen (AID 720653; active = well fitted curve in the direction sought with a large enough effect in the repeat runs; an effect the other way counts as inactive or inconclusive; note: potency is the fitted concentration of half-maximal effect; for max response: % is set by controls: 0 for no effect and ±100 for the full control effect); details: ARE-bla HepG2 viability, CellTiter-Glo ATP luminescence, 16 h; max response: stronger effect = lower value
Procedure, shortened: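 ARE-bla HepG2 cells (2,000/well) rested 5 hrs at 37C/5% CO2, then exposed to compounds in DMSO for 16 hrs. Viability was read in the same wells as intracellular ATP by luminescence, 30 min at room temperature after reagent addition.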

[4] = qHTS assay for cell viability of the p53RE-bla HCT-116 cell line (AID 743292); details: p53RE-bla HCT-116 viability, ATP luminescence, 16 h; series mostly up to 95 µM; note: nearly all actives have a fitted effect of over 55% in size; note: potency is the fitted concentration of half-maximal effect
Procedure, shortened: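 CellSensor p53RE-bla HCT-116 cells (4,000/well) pre-incubated 5 h at 37 C, then exposed to compounds in DMSO for 16 h at 37 C. Viability read as ATP content by CellTiter-Glo luminescence after 30 min at room temperature.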

[5] = target: Estrogen receptor (Homo sapiens) (UniProt P03372); assay: qHTS assay for small molecule agonists of estrogen receptor alpha signaling (AID 588514; calls by dose curve;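 note: 0% = vehicle only and 100% = reference agonist; nearly all actives have a fitted effect of over 70% in size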); details: ER-alpha-UAS-bla HEK293, beta-lactamase ratio, 18 h; series mostly up to 76.8 µM
Procedure, shortened: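 ER-alpha-UAS-bla GripTite HEK 293 cells in medium with 2% charcoal/dextran-treated FBS were treated with compound titrations at 37 C for 18 hrs; beta-lactamase reporter read by CCF4 fluorescence after 2 hrs at RT.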

[6] = target: Glucocorticoid receptor (Homo sapiens) (UniProt P04150); assay: qHTS assay for small molecule agonists of glucocorticoid receptor signaling (AID 588532; active = well fitted curve in the direction sought with a large enough effect in the signal ratio, with a control signal flat; the % refers to the signal ratio;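 note: 100% = dexamethasone at 0.1 µM and 0% = DMSO only wells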); details: HeLa MMTV-bla, beta-lactamase ratio, agonist, 18 h; stronger effect = higher value; percent of dexamethasone control, DMSO zero
Procedure, shortened: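 Titration series, up to 92 uM, applied to GRE-bla HeLa cells for 18 h at 37 C. Detection by CCF4 FRET substrate after 2 h at RT.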

[7] = qHTS assay for small molecule antagonists of peroxisome proliferator-activated receptor delta signaling (AID 588535); details: HEK293T PPARd-UAS-bla, beta-lactamase FRET ratio, 18 h; 460 nm channel;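 note: cells co-treated with a PPAR-delta agonist as stimulator during compound exposure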
Procedure, shortened: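 GeneBLAzer PPAR-delta-UAS-bla HEK293T cells in medium with 2% charcoal/dextran FBS were preincubated 5 hrs at 37 C, then given compounds, incubated 18 hrs at 37 C, and read by CCF4 beta-lactamase fluorescence; IC50 from Hill fits.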

[8] = target: Peroxisome proliferator-activated receptor gamma (Homo sapiens) (UniProt P37231); assay: qHTS assay for small molecule agonists of peroxisome proliferator-activated receptor gamma signaling (AID 588536; active = well fitted curve in the direction sought with a large enough effect in the signal ratio, with a control signal flat, not every such curve was filed as active; the % refers to the signal ratio;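 note: 0% = DMSO basal wells and 100% = rosiglitazone at 2 µM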); details: HEK293 PPARg-UAS-bla, beta-lactamase ratio, 16 h, percent of rosiglitazone response, DMSO as zero; series mostly up to 76.7 µM
Procedure, shortened: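 HEK293 UAS-bla reporter line, 1% charcoal/dextran FBS; titration, 16 h, 37 C; CCF4 loading 2 h RT; fluorescence 460/530 nm. Normalized to rosiglitazone 2 uM = 100%, DMSO = 0%.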

[9] = target: Vitamin D3 receptor (Homo sapiens) (UniProt P11473); assay: qHTS assay for small molecule agonists of vitamin D receptor signaling (AID 588543; calls by dose curve;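 note: 0% = DMSO basal and 100% = reference agonist control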); details: HEK293T VDR-UAS-bla, beta-lactamase ratio, 16 h; series mostly up to 76.8 µM
Procedure, shortened: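 GeneBLAzer VDR-UAS-bla HEK293T cells in 2% charcoal-stripped FBS medium were dosed with compound titrations for 16 h at 37 °C; CCF4 β-lactamase readout (405 nm ex, 460/530 nm em). EC50 and efficacy from Hill fits, normalized to 50 nM calcitriol (100%) and DMSO (0%).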

[10] = qHTS assay for small molecule agonists of retinoid X receptor alpha signaling (AID 588544; calls by dose curve;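 for activation: 0% = DMSO basal wells and 100% = reference agonist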); details: HEK293T RXRa-UAS-bla, beta-lactamase reporter, 18 h; 530 nm emission
[11] = target: Retinoic acid receptor RXR-alpha (Homo sapiens) (UniProt P19793); assay: as above; details: HEK293T RXRa-UAS-bla, beta-lactamase reporter, 18 h; series mostly up to 76.7 µM
[12] = target: Thyroid hormone receptor beta (Homo sapiens) (UniProt P10828); assay: qHTS assay for small molecule agonists of thyroid hormone receptor beta signaling (AID 588545; calls by dose curve;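 note: 0% = DMSO only and 100% = 10 nM T3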); details: TR-UAS-bla GripTite HEK 293, beta-lactamase ratio, agonist mode, 18 h; series mostly up to 76.7 µM
Procedure, shortened: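 Compounds were tested as agonists in TR-UAS-bla-GripTite HEK 293 cells. After 18 hrs at 37 C, CCF4 substrate was added and fluorescence read after 2 hrs at room temperature.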

[13] = qHTS assay for small molecule antagonists of retinoid X receptor alpha signaling (AID 588546; active = well fitted inhibition curve with a large enough effect in the signal ratio, with a control signal flat, not every such curve was filed as active; the % refers to the signal ratio;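 note: cells stimulated with 9-cis-retinoic acid as agonist; % is set by controls: 0 for no effect and ±100 for the full control effect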); details: HEK293T RXRa-UAS-bla, beta-lactamase ratio, antagonist mode; measured here: W530 green channel, cytotoxicity proxy
Procedure, shortened: (§1)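 Beta-lactamase reporter inhibition, read as CCF4 fluorescence ratio (ex 405, em 460/530 nm) after 2 h at RT. HEK293T UAS-bla cells, 2500/well, were stimulated with 9-cis-RA at 500 or 100 nM final alongside test compound for 18 h at 37 C.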

[14] = target: Retinoic acid receptor RXR-alpha (Homo sapiens) (UniProt P19793); assay: as above; details: HEK293T RXRa-UAS-bla, beta-lactamase ratio, antagonist mode
Procedure, shortened: as §1

[15] = target: Thyroid hormone receptor beta (Homo sapiens) (UniProt P10828); assay: qHTS assay for small molecule antagonists of thyroid hormone receptor beta signaling (AID 588547; active = well fitted inhibition curve with a large enough effect in the signal ratio, with a control signal flat, not every such curve was filed as active; the % refers to the signal ratio;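 note: cells stimulated with 0.4 nM T3 agonist during compound exposure; % is set by controls: 0 for no effect and ±100 for the full control effect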); details: TR-UAS-bla HEK293, beta-lactamase ratio, antagonist mode, 18 h
Procedure, shortened: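 TR-UAS-bla GripTite HEK293 cells in 2% charcoal/dextran FBS medium were preincubated 4 h at 37 C, given compound (0.59 nM to 92 uM) plus 0.4 nM T3 (final) for 18 h, then CCF4 for 2 h at RT; Hill fit gave IC50.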

[16] = target: Peroxisome proliferator-activated receptor alpha (Homo sapiens) (UniProt Q07869); assay: qHTS assay for small molecule agonists of the peroxisome proliferator-activated receptor alpha (PPARalpha) signaling pathway (AID 651778); details: PathHunter PPARalpha complementation, chemiluminescence, 6 h; max response: stronger effect = higher value; note: % of control where 0% means no effect
Procedure, shortened: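 Cells plated at 2,000/well and held overnight at 37 C, 5% CO2, then compound added by pin tool for 6 hr; after PathHunter detection reagent and 60 min at room temperature, chemiluminescence from enzyme complementation was read.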

[17] = qHTS assay for cell viability of HEK293 cells (AID 743288); details: ATP luminescence (CellTiter-Glo), 18 h; max response: stronger effect = lower value; note: % is set by controls: 0 for no effect and ±100 for the full control effect; nearly all actives have a fitted effect of over 50% in size
Procedure, shortened: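 Parental HEK293 cells were seeded at 2,000 cells/well, rested at least 5 h at 37 C, then exposed to compounds in DMSO for 18 h at 37 C. Viability was read as ATP-dependent luciferase luminescence after 30 min at room temperature.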

[18] = target: Nuclear receptor subfamily 1 group I member 2 (Rattus norvegicus) (UniProt Q9R1A7); assay: qHTS assay for small molecule activators of the rat pregnane X receptor (rPXR) signaling pathway (AID 651751; call rule not given here; note: 0% is about no effect); details: rPXR reporter cells, luciferase (One-Glo), 24 h
[19] = qHTS assay for small molecule activators of the human pregnane X receptor (PXR) signaling pathway (AID 720659; call rule not given here; note: 0% is about no effect); details: DPX-2 HepG2 CYP3A4-luciferase, 24 h; series mostly up to 92.3 µM
[20] = target: Glucocorticoid receptor (Homo sapiens) (UniProt P04150); assay: qHTS assay for small molecule antagonists of glucocorticoid receptor signaling (AID 588533; active = well fitted inhibition curve with a large enough effect in the signal ratio, with a control signal flat, not every such curve was filed as active; the % refers to the signal ratio;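 note: cells stimulated with 2 nM dexamethasone as agonist; % is set by controls: 0 for no effect and ±100 for the full control effect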); details: HeLa MMTV-bla, GRE beta-lactamase ratio, antagonist mode, 18 h; series mostly up to 76.8 µM
Procedure, shortened: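 Antagonist-mode qHTS: compound titrations added to GRE-bla HeLa cells, then dexamethasone 2 nM final; 18 h, 37 C. CCF4 FRET fluorescence normalized to dexamethasone and DMSO; IC50 from Hill fit.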

Chain of Retinoic acid receptor RXR-alpha (Homo sapiens) (P19793 whole entry, looked up): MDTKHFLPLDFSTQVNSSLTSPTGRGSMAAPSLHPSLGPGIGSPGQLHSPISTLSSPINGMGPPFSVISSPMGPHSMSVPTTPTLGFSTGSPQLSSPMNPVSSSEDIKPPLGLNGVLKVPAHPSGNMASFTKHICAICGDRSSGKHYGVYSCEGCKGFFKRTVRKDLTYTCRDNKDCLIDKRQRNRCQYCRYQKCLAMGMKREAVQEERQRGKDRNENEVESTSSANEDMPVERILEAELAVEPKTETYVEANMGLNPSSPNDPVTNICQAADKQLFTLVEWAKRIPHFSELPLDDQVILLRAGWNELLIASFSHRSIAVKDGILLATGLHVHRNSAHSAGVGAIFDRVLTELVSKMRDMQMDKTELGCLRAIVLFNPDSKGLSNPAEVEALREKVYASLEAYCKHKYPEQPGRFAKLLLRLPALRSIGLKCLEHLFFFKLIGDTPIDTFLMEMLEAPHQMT
Chain of Vitamin D3 receptor (Homo sapiens) (P11473 whole entry, looked up): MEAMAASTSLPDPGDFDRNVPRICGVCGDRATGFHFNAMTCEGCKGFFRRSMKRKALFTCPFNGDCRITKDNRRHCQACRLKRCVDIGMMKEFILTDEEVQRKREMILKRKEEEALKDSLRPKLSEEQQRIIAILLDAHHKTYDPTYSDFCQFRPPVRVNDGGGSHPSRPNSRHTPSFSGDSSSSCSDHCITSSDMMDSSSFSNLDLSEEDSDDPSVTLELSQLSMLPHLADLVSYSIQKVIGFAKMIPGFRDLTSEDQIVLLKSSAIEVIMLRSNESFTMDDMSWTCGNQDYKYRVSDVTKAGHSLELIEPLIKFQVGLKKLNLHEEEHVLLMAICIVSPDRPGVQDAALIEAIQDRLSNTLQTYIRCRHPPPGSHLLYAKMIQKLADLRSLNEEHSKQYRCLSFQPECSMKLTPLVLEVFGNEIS
Chain of Peroxisome proliferator-activated receptor gamma (Homo sapiens) (P37231 whole entry, looked up): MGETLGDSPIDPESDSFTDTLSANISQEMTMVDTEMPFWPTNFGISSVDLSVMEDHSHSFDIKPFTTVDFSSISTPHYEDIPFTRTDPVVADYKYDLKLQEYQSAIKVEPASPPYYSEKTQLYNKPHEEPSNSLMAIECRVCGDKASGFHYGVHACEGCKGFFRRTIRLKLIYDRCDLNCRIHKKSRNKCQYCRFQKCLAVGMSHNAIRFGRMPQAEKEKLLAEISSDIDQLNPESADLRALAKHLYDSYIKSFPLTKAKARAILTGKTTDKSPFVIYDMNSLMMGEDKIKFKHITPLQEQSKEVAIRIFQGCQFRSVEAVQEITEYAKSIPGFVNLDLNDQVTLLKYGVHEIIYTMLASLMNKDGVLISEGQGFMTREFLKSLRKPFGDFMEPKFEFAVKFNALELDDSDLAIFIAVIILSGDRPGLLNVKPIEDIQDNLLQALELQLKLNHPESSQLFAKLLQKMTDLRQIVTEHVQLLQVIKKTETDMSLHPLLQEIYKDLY
Chain of Glucocorticoid receptor (Homo sapiens) (P04150 whole entry, looked up): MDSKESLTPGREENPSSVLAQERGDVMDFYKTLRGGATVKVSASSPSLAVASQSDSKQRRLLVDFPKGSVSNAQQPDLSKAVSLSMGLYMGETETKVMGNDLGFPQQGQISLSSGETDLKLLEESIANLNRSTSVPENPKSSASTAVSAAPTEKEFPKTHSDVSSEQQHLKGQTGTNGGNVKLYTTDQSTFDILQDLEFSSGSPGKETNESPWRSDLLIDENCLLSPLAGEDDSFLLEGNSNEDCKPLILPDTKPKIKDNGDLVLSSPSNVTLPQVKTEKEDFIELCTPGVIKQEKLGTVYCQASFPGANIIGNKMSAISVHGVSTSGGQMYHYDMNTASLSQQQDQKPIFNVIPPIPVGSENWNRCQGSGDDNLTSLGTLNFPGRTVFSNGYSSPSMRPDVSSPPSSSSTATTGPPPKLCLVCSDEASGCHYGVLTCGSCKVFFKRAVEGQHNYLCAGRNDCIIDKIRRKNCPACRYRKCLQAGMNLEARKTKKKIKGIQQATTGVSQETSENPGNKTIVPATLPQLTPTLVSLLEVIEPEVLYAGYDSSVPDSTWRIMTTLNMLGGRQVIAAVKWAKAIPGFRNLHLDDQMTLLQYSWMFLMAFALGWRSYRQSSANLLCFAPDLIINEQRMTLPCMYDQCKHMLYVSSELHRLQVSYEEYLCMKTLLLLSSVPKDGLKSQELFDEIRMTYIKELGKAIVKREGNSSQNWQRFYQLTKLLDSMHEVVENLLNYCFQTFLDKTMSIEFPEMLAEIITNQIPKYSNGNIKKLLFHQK
Chain of Estrogen receptor (Homo sapiens) (P03372 whole entry, looked up): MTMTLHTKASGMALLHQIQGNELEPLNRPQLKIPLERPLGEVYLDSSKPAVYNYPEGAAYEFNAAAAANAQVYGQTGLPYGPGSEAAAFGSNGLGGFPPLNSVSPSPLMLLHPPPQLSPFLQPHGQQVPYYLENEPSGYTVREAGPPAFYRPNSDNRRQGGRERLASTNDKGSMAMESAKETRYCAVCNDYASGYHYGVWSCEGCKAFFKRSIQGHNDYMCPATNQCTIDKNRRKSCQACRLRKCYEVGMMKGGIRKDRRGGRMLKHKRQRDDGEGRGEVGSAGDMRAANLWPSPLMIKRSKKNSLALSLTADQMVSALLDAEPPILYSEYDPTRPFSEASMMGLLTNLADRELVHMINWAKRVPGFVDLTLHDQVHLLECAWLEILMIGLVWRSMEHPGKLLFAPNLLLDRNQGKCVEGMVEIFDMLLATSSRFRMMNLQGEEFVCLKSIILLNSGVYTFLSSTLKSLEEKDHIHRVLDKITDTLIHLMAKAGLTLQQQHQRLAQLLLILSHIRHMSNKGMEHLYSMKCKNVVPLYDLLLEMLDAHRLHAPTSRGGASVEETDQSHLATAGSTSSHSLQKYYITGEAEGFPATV
Chain of Thyroid hormone receptor beta (Homo sapiens) (P10828 whole entry, looked up): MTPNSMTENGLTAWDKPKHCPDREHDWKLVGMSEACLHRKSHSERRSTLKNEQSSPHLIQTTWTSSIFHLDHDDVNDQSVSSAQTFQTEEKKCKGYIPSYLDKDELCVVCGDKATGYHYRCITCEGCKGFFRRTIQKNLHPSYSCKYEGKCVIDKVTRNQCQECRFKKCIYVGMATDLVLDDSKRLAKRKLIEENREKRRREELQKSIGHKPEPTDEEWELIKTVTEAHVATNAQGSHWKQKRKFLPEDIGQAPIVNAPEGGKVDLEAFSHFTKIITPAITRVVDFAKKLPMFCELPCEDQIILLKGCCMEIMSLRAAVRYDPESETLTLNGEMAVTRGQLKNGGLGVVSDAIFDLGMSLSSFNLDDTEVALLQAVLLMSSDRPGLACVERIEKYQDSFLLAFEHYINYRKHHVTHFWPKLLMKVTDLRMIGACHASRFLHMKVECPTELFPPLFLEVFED
Chain of Nuclear receptor subfamily 1 group I member 2 (Rattus norvegicus) (Q9R1A7 whole entry, looked up): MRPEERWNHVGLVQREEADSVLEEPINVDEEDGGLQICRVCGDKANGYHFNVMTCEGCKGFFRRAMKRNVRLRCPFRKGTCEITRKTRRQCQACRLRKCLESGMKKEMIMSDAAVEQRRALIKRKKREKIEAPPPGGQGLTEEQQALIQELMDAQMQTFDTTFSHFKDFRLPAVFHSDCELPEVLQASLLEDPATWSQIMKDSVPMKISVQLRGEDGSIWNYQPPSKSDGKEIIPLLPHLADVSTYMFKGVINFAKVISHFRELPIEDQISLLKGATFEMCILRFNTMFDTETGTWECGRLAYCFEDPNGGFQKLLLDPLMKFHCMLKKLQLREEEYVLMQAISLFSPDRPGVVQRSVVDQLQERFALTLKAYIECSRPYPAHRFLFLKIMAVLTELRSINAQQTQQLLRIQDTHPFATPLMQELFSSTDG
Chain of Peroxisome proliferator-activated receptor alpha (Homo sapiens) (Q07869 whole entry, looked up): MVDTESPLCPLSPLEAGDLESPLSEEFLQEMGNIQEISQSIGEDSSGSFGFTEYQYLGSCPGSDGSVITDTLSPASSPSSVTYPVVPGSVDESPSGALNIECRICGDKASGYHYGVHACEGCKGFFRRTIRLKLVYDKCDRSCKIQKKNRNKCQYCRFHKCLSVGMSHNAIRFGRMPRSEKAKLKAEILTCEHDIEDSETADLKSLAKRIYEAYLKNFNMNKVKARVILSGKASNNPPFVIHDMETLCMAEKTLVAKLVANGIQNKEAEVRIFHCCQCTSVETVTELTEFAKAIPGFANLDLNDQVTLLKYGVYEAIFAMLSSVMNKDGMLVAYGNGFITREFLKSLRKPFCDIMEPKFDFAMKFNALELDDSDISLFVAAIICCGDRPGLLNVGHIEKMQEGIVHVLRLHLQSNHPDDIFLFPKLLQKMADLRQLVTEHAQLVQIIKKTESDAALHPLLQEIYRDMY

CO/N=C1\C[C@]2(C[C@@H]3C[C@@H](C/C=C(\C)C[C@@H](C)/C=C/C=C4\CO[C@@H]5[C@H](O)C(C)=C[C@@H](C(=O)O3)[C@]45O)O2)O[C@H](/C(C)=C/C(C)C)[C@H]1C
active: Potency [3] 44.7 µM | Potency [4] 28.2 µM
inactive: activation [1] 0.384% | Potency [2]

Cl[Si](Cl)(Cl)c1ccccc1
13.6%: max response [7]
-15.8%: max response [10]
-7.94%: max response [13]
inactive: Potency [5] | activation [6] 5.43% | outcome [8] | outcome [9] | Potency [11] | Potency [12] | max response [14] -5.52% | activity change % (negative = inhibition) [15] -0.0742% | activation [1] -0.059% | max response [16] -2.31% | max response [3] -8.94% | max response [17] -13.3% | Potency [4] | max response [18] 1.77% | outcome [19]

CCCCCCCC[Si](Cl)(Cl)Cl
-3.5%: max response [13]
inactive: Potency [5] | activation [6] -0.511% | Potency [20] | outcome [8] | outcome [9] | Potency [11] | Potency [12] | max response [14] -13.9% | activity change % (negative = inhibition) [15] -0.14% | activation [1] 3.53% | max response [16] -0.623% | Potency [2] | max response [3] -9.8% | max response [17] -3.47% | Potency [4] | max response [18] 0.644% | outcome [19]
-7.78%: max response [10]
-4.76%: max response [7]

CN=C(N)NCC1CCOC1 (configuration not stated)
-7.78%: max response [10]
-4.8%: max response [13]
inactive: Potency [5] | activation [6] -0.0864% and -2.61% | Potency [20] | outcome [8] | Potency [11] | Potency [12] | max response [14] 8.29% | activity change % (negative = inhibition) [15] -7.34% | max response [16] -3.68% and 0.552% | max response [3] -1.14% | max response [17] -9.41% | Potency [4] | max response [18] -8.95% and -6.71% | outcome [19]
42%: max response [7]

C[Si](Cl)(Cl)c1ccccc1
-2.11%: max response [13]
-17.5%: max response [10]
44.2%: max response [7]
inactive: Potency [5] | activation [6] 17.8% | Potency [20] | outcome [8] | outcome [9] | Potency [11] | Potency [12] | max response [14] -4.88% | activation [1] 0.0847% | max response [16] -2.64% | Potency [2] | max response [3] -14.9% | max response [17] -2.42% | Potency [4] | max response [18] -3.28% | outcome [19]

COC(=O)c1ccccc1S(=O)(=O)NC(=O)Nc1nc(OC(F)F)cc(OC(F)F)n1
-18.5%: max response [7]
inactive: Potency [5] | activation [6] -5.76% | Potency [20] | outcome [8] | outcome [9] | Potency [11] | Potency [12] | max response [14] -2.35% | activation [1] -0.662% | Potency [2] | max response [3] 4.57% | Potency [4] | max response [18] 1.81% | outcome [19]
-7.16%: max response [13]
-18.6%: max response [10]

COc1ccccc1NC(=O)CC(C)=O
49.4%: max response [7]
7.64%: max response [13]
inactive: outcome [9] | max response [14] -16% | activity change % (negative = inhibition) [15] -1.32% | max response [16] 0.153% | Potency [2] | max response [3] 2.57% | Potency [4] | max response [18] 5.67%

Cc1ccc(N=Nc2c(O)ccc3ccccc23)c(C)c1
-15.2%: max response [13]
inactive: Potency [5] | activation [6] -16.9% | outcome [8] | outcome [9] | Potency [12] | max response [14] -32% | activity change % (negative = inhibition) [15] 9.11% | max response [16] 0.784% | max response [3] -17.4% | max response [17] -21.3% | Potency [4] | max response [18] 13.1%
9.29%: max response [7]

CCCCCCCC/C=C\CCCCCCCCCCCCC
4.69%: max response [10]
inactive: Potency [5] | activation [6] -8.32% | Potency [20] | outcome [8] | Potency [11] | Potency [12] | max response [14] 1.65% | activation [1] -0.312% | max response [16] -1.02% | Potency [2] | max response [3] 1.5% | max response [17] -4.21% | Potency [4] | max response [18] -1.72% | outcome [19]
-11.4%: max response [13]
20.5%: max response [7]

O=C1CCCC/C=C/CCCCCCCCCO1
-16.9%: max response [13]
-0.124%: max response [7]
inactive: Potency [5] | activation [6] -15.4% | Potency [20] | Potency [11] | Potency [12] | max response [14] 5.91% | activity change % (negative = inhibition) [15] -13.1% | Potency [2] | max response [3] 0.0367% | max response [17] 4.39% | Potency [4] | max response [18] -0.578% | outcome [19]
-14.2%: max response [10]

CC(C)=CCC[C@@H](C)[C@H]1CC[C@@]2(C)C3=C(CC[C@]12C)[C@@]1(C)CC[C@H](O)C(C)(C)[C@@H]1CC3
0.0546%: max response [13]
37.7%: max response [7]
-27.3%: max response [10]
inactive: Potency [5] | activation [6] 8.87% | Potency [20] | outcome [8] | outcome [9] | Potency [11] | Potency [12] | max response [14] 8.2% | activity change % (negative = inhibition) [15] -4.34% | activation [1] 1.89% | Potency [2] | max response [3] 3.07% | max response [17] -4.2% | Potency [4] | max response [18] 0.187% | outcome [19]

From PubChem BioAssay (NCATS)
